From PubChem BioAssay come the findings set out here.

As usually defined, the viability is a read-out of living cells in per cent, often relative to untreated cells.

Where “and” joins values, the source holds several entries; their conditions need not be identical. Equal values may be shown once. Calls of active or inactive are those of the source. Rule as the data show it, unless noted: active = parasite load remaining mostly below about 12% (no sharp cut-off); inactive = mostly above about 10%.

The first assay in a line: GFP-Q80 aggregate reduction, neuronal-like cells, cell-based, NGF-treated PC12, GFPQ80 (AID 1614).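 Also: lower means fewer inclusions and 0 means no inclusions at all.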 The conditions noted are these: PC12 NGF-treated GFP-polyQ80 inclusion reduction.
In turn, `O=c1c(-c2ccc(O)cc2)coc2cc(O)ccc12` had an inclusion score of 2.

The compound `CON` registered an inclusion score of 2.

Consider `C=NC(C(=O)NC1C(=O)N2C1SC(C)(C)C2C(=O)O)c1ccccc1` (stereo not drawn), for which the inclusion score amounted to 2.

On to `NC1=NCCN1CC(=O)O`, for which the inclusion score worked out at 2.

For the compound `CC(=O)N[C@@H]1[C@@H](O)[C@H](O)[C@@H](CO)O[C@H]1O`, the inclusion score worked out at 2.

Consider `NC(Cn1ccc(=O)c(O)c1)C(=O)O` (stereo not drawn), for which the inclusion score came out at 2.

Regarding `C[C@]12CCC3c4ccc(OS(=O)(=O)O)cc4CCC3C1CC[C@H]2O` (stereo partly drawn), the inclusion score worked out at 2.

Compound `CCN1CCCC1CNC(=O)c1cc(S(N)(=O)=O)ccc1OC` (stereo not drawn) displayed an inclusion score of 1.5.

`NC1(C(=O)O)CCCC1` came in with an inclusion score of 2.

`O=C(O)c1cc(=O)c2cccc(O)c2[nH]1` had an inclusion score of 1.

The compound `COc1cc(OC)c2ccc(=O)oc2c1` registered an inclusion score of 2.

Regarding `COc1cc(C)c2c(=O)cc(-c3ccccc3)oc2c1`, the inclusion score was found to be 1.

Consider `O=C(O)c1cc([N+](=O)[O-])ccc1NCCCc1ccccc1`, for which the inclusion score was found to be 2.

As to `NC(=O)c1cccc(N)c1`, the inclusion score came out at 2.

Take `COc1c(OC)c2occc2c2oc(=O)ccc12`: the inclusion score was determined as 2.

Another assay can be described thus: 75Q-TubH aggregate inhibition, S. cerevisiae, yeast (AID 1616). The conditions noted are these: S. cerevisiae 75Q-TubH polyglutamine aggregation suppression; stronger effect = higher value.
With `O=c1c(-c2ccc(O)cc2)coc2cc(O)ccc12`, the aggregation suppression score came out at 1.43.

In the case of `N#Cc1ccc2c(c1)N(CCCN1CCC(O)CC1)c1ccccc1S2`, the aggregation suppression score was 1.12.

In turn, `CON` displayed an aggregation suppression score of 1.29.

For `CC(C)=CCc1c2c(c3occ(-c4ccc(O)c(O)c4)c(=O)c3c1O)C=CC(C)(C)O2`, the aggregation suppression score was -1.07.

`C=NC(C(=O)NC1C(=O)N2C1SC(C)(C)C2C(=O)O)c1ccccc1` (stereo not drawn) showed an aggregation suppression score of 0.649.

In turn, `O=C1C=CC(=C(c2ccc(O)cc2)c2ccc(O)cc2)C=C1` gave an aggregation suppression score of 1.13.

As for `NC1=NCCN1CC(=O)O`, the aggregation suppression score amounted to 0.99.

In the case of `CC(=O)c1c(O)c(C)c(O)c2c1OC1=CC(=O)C(C(C)=O)C(=O)C12C` (stereo not drawn), the aggregation suppression score stood at 0.354.

`CC(=O)N[C@@H]1[C@@H](O)[C@H](O)[C@@H](CO)O[C@H]1O` displayed an aggregation suppression score of 1.62.

Take `NC(Cn1ccc(=O)c(O)c1)C(=O)O` (stereo not drawn): the aggregation suppression score came out at 0.845.

The compound `C[C@]12CCC3c4ccc(OS(=O)(=O)O)cc4CCC3C1CC[C@H]2O` (stereo partly drawn) returned an aggregation suppression score of 1.25.

Consider `CCN1CCCC1CNC(=O)c1cc(S(N)(=O)=O)ccc1OC` (stereo not drawn), for which the aggregation suppression score came to 1.43.

For the compound `NC1(C(=O)O)CCCC1`, the aggregation suppression score amounted to 1.57.

`O=C1c2ccc(O)c(O)c2C(=O)c2c(O)ccc(O)c21` yielded an aggregation suppression score of 0.505.

On to `O=C(O)c1cc(=O)c2cccc(O)c2[nH]1`, for which the aggregation suppression score was 1.12.

Turning to `COc1cc(OC)c2ccc(=O)oc2c1`, the aggregation suppression score came to 0.869.

In turn, `COc1cc(C)c2c(=O)cc(-c3ccccc3)oc2c1` displayed an aggregation suppression score of -0.775.

For `O=C(O)c1cc([N+](=O)[O-])ccc1NCCCc1ccccc1`, the aggregation suppression score worked out at 0.265.

`NC(=O)c1cccc(N)c1` came in with an aggregation suppression score of 1.37.

For `COc1c(OC)c2occc2c2oc(=O)ccc12`, the aggregation suppression score worked out at 0.328.

A short description of a further assay: compounds altering circadian rhythm period length – cell-based, LOPAC library, luminescence reporter (AID 2774; call rule not given here;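 also: values are relative to mean of DMSO wells on each plate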). The following applies: circadian reporter cells, at 7 µM, actives lie on both sides.
Regarding `O=c1c(-c2ccc(O)cc2)coc2cc(O)ccc12`, the period change is 0.115 h (inactive).

`CCN1CCCC1CNC(=O)c1cc(S(N)(=O)=O)ccc1OC` (stereo not drawn): the period change is -0.06 h (inactive).

`O=c1[nH]c2cc(Cl)c(Cl)cc2[nH]c1=O`: the period change was 0.15 h (inactive).

For the compound `O=C(O)c1cc([N+](=O)[O-])ccc1NCCCc1ccccc1`, the period change was 0.025 h (inactive).

For the compound `CC(CCc1ccc(O)cc1)NCCc1ccc(O)c(O)c1` (stereo not drawn), the period change is 0.025 h (inactive).

As to `NC(=O)c1cccc(N)c1`, the period change was 0.16 h (inactive).

A further assay is described as follows: compounds altering viability of human ES cells (AID 493140; call rule not given here;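 also: cells exposed to compounds for four days before counting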). The following applies: human embryonic stem cell survival screen; stronger effect = higher value.
For `O=c1c(-c2ccc(O)cc2)coc2cc(O)ccc12`, the survival was 70.6 (inactive).

Regarding `NC(Cn1ccc(=O)c(O)c1)C(=O)O` (stereo not drawn), the survival was 11.3 (inactive).

For `CCN1CCCC1CNC(=O)c1cc(S(N)(=O)=O)ccc1OC` (stereo not drawn), the survival is 17.8 (inactive).

As to `COc1c2ccoc2nc2c(OC)c(OCC(O)C(C)(C)O)ccc12` (stereo not drawn), the survival was 4.17 (inactive).

As to `CC(CCc1ccc(O)cc1)NCCc1ccc(O)c(O)c1` (stereo not drawn), the survival is 15.4 (inactive).

The next assay in a line: P. berghei load reduction in hepatocytes – cell-based, HepG2, luciferase luminescence, HepG2 viability, primary screen (AID 624349).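 Also: 100% = mean of DMSO negative control wells on the same plate.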 The conditions noted are these: P. berghei liver stage in HepG2, luciferase luminescence, concentration not given here; parasite load remaining: stronger effect = lower value; viability: measured here: HepG2 viability without parasites.
On to `O=C(O)c1cc2ccccc2[nH]1`, for which the viability was 75.3% and the parasite load remaining is 53.6% (inactive).

Turning to `O=c1c(-c2ccc(O)cc2)coc2cc(O)ccc12`, the parasite load remaining is 225% (inactive) and the viability stood at 94.2%.

Turning to `O=C(/C=C/c1ccccc1)c1ccc(O[C@@H]2O[C@H](CO)[C@@H](O)[C@H](O)[C@H]2O)cc1O`, the parasite load remaining was 121% (inactive) and the viability was determined as 96.4%.

For the compound `N#Cc1ccc2c(c1)N(CCCN1CCC(O)CC1)c1ccccc1S2`, the parasite load remaining is 134% (inactive) and the viability is 87.2%.

Consider `C=NC(C(=O)NC1C(=O)N2C1SC(C)(C)C2C(=O)O)c1ccccc1` (stereo not drawn), for which the parasite load remaining was 130% (inactive) and the viability stood at 74.4%.

`NC1=NCCN1CC(=O)O`: the viability turned out to be 69.9% and the parasite load remaining is 89.9% (inactive).

For the compound `C[C@@]12C(=O)OC(=O)[C@]1(C)[C@H]1CC[C@@H]2O1`, the parasite load remaining is -0.2% (inactive) and the viability is 9.1%.

Take `CC(=O)N[C@@H]1[C@@H](O)[C@H](O)[C@@H](CO)O[C@H]1O`: the parasite load remaining was 72.2% (inactive) and the viability was 78.3%.

In the case of `NC(Cn1ccc(=O)c(O)c1)C(=O)O` (stereo not drawn), the parasite load remaining is 81.8% (inactive) and 76.8% (inactive); the viability came out at 72.6%.

Take `CCOC(=O)[C@H](CCc1ccccc1)N[C@H](C)C(=O)N1C2CCCCC2C[C@H]1C(=O)O` (stereo partly drawn): the viability came out at 94.3% and the parasite load remaining was 125% (inactive).

`CCN1CCCC1CNC(=O)c1cc(S(N)(=O)=O)ccc1OC` (stereo not drawn): the parasite load remaining is 39.8% (inactive) and 78.3% (inactive); the viability was 52.6% and 93.4%.

Regarding `COC1=CC(=O)C=C(OC)C1=O`, the parasite load remaining was 122% (inactive) and the viability was 94.3%.

For the compound `NC1(C(=O)O)CCCC1`, the parasite load remaining was 96.4% (inactive) and the viability was found to be 69.9%.

As to `O=C(O)c1cc(=O)c2cccc(O)c2[nH]1`, the viability stood at 71.4% and the parasite load remaining was 174% (inactive).

`COc1cc(OC)c2ccc(=O)oc2c1`: the parasite load remaining was 128% (inactive) and the viability was found to be 69.7%.

As for `CC(CCc1ccc(O)cc1)NCCc1ccc(O)c(O)c1` (stereo not drawn), the viability is 109% and 73.6% and 115%; the parasite load remaining is 118% (inactive) and 72.9% (inactive) and 42.2% (inactive).
